Laboratory results: PubChem BioAssay (EPA / NIEHS)
Results filed as inconclusive are left out. Calls of active or inactive are those of the source. Rule for the calls, unless noted: active = hit-call score of the fitted dose curve at least 0.9, where 1 is the maximum; inactive = score below 0.9.

Columns and labels:
[1] = CCTE_Mundy_HCI_Cortical_NOG_NeuriteLength: CCTE's Neurite Outgrowth Assay in rat cortical cells for Neurite Length, Mundy Lab (AID 2284213)
Procedure, shortened: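 First, rat primary cortical cells were plated and, 2 h later, given test chemical as a 1/10 dilution. Finally, βIII-tubulin immunostaining enabled automated imaging of neurite length.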

[2] = CCTE_Mundy_HCI_Cortical_Synap_Neur_Matur_NeuriteLength: CCTE's Synaptogenesis and Neurite Maturation Assay in rat cortical cells for Neurite Length, Mundy Lab (AID 2284214)
Procedure, shortened: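 Cultures of rat primary cortical cells received chemical at DIV 7 and were fixed at DIV 12, after glial arrest with AraC at DIV 5. Neurite length was measured by automated imaging of MAP2 immunofluorescence.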

[3] = CCTE_Mundy_HCI_Cortical_Synap_Neur_Matur_SynapseCount: CCTE's Synaptogenesis and Neurite Maturation Assay in rat cortical cells for Synapse Count, Mundy Lab (AID 2284218)
Procedure, shortened: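 Cells were plated, allowed 2 hr to attach, treated with AraC at DIV 5, then exposed to chemicals from DIV 7 until DIV 12. After fixation and MAP2/synaptophysin immunolabelling, synapses per neuron were quantified by automated imaging against DMSO.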

[4] = CCTE_Mundy_HCI_Cortical_Synap_Neur_Matur_NeuriteCount: CCTE's Synaptogenesis and Neurite Maturation Assay in rat cortical cells for Neurite Count, Mundy Lab (AID 2284222)
Procedure, shortened: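 Primary rat cortical cells were plated, treated with AraC at DIV 5, then exposed to chemicals from DIV 7 through DIV 12. After fixation and immunostaining for MAP2 and synaptophysin, imaging quantified neurites, with DMSO as the negative control.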

[5] = CCTE_Mundy_HCI_Cortical_Synap_Neur_Matur_CellBodySpotCount: CCTE's Synaptogenesis and Neurite Maturation Assay in rat cortical cells for Cell Body Spot Count, Mundy Lab (AID 2284223)
Procedure, shortened: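 Read-out: cell body-associated synaptophysin puncta per neuron, imaged after MAP2, synaptophysin and Hoechst staining. Rat cortical cells, AraC DIV 5, chemical dosing DIV 7, fixation DIV 12. Activity fitted in positive direction relative to DMSO baseline.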

[6] = CCTE_Mundy_HCI_hNP1_Pro_ResponderAvgInten: CCTE's Proliferation Assay in human neuroprogenitor cells, Mundy Lab (AID 2284224; active = hit-call score of the fitted dose curve at least 0.9, where 1 is the maximum;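 note: human neural progenitor cells hNP1 derived from WA09 embryonic stem cells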)
Procedure, shortened: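 Human neuroprogenitors (hNP1, WA09 lineage) receive test chemical after 40 to 44 hours of attachment. A four-hour BrdU pulse begins twenty hours later, followed by fixation and high content imaging; signal is referenced to DMSO controls.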

[7] = UKN2_HCS_IMR90_cell_viability: Viability Assessment in the University of Konstanz (UKN) Leist Lab Neural Crest Cell Migration Assay in human induced IMR90 Pluripotent Stem Cells (UKN2) (AID 2284233);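 note: viability of neural crest cells differentiated from IMR90 iPSC measured by calcein-AM fluorescence imaging; cells exposed to compound for 24 h after a 24 h migration phase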
Procedure, shortened: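 cMINC format, iPSC-derived neural crest (IMR90); 24 h migration (EGF/FGF, N2-S), then 24 h toxicant. Calcein-AM/H-33342 stain 30 min; fluorescence intensity by HCS; DMSO-normalised, bidirectional fitting.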

[8] = CCTE_Mundy_HCI_Cortical_NOG_NeuronCount: CCTE's Neurite Outgrowth Assay in rat cortical cells for Neuron Count, Mundy Lab (AID 2284236; active = hit-call score of the fitted dose curve at least 0.9, where 1 is the maximum;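 note: neurons counted by imaging betaIII-tubulin and Hoechst stained cortical cells; cells exposed to compound for about 48 hours before fixation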)
Procedure, shortened: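 Read-out: neuron number by high-content imaging of betaIII-tubulin (Alexa Fluor-488) and Hoechst-labelled rat primary cortical cells.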

[9] = CCTE_Mundy_HCI_Cortical_NOG_BPCount: CCTE's Neurite Outgrowth Assay in rat cortical cells for Branch Point Count, Mundy Lab (AID 2284237)
Procedure, shortened: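 Measured 50.33 h after dosing, this morphology endpoint uses rat primary cortical cultures labelled for betaIII-tubulin. Branch points are quantified by high-content imaging, with DMSO as negative control and baseline.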

[10] = CCTE_Mundy_HCI_hNP1_Casp3_7: CCTE's Caspase-Glo 3/7 Assay in human neuroprogenitor cells for Apoptosis, Mundy Lab (AID 2284240)
Procedure, shortened: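 Neuroepithelial-lineage stem cells from WA09 embryonic cells were treated with chemicals after 40–44 h of culture. Twenty-four hours later, caspase-3/7 activation was detected luminescently after a 30 min room-temperature reagent step, with DMSO as baseline.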

[11] = CCTE_Mundy_HCI_hNP1_CellTiter: CCTE's Cell Titer-Glo 2 Assay in human neuroprogenitor cells for Viability, Mundy Lab (AID 2284241; active = hit-call score of the fitted dose curve at least 0.9, where 1 is the maximum)
Procedure, shortened: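 Measures ATP content in human neural progenitors derived from WA09 embryonic cells. Read-out at 26.5 hours after dosing, with DMSO serving as the negative control and baseline.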

[12] = CCTE_Mundy_HCI_Cortical_Synap_Neur_Matur_NeuronCount: CCTE's Synaptogenesis and Neurite Maturation Assay in rat cortical cells for Neuron Count, Mundy Lab (AID 2284242; active = hit-call score of the fitted dose curve at least 0.9, where 1 is the maximum)
Procedure, shortened: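 Cortical cells from rat are plated, treated with AraC at DIV 5, and exposed to test chemicals with a media change at DIV 7. At DIV 12 they are fixed and immunostained (MAP2, synaptophysin), and imaged neuron counts are compared against DMSO controls.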

[13] = IUF_NPC2a_radial_glia_migration_120hr: Leibniz Research Institute for Environmental Medicine (IUF) 120-hour Neural Progenitor Cell Migration Assay for Radial Glia Migration (NPC2a) (AID 2284298)
Procedure, shortened: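 Hoechst-stained nuclei imaged at 120 h; algorithm maps sphere core by densest nuclei, sets migration edge at density threshold, gives radial glia migration distance (um) per well vs DMSO. hNPC spheres (0.3 mm), PDL/laminin, DMEM/F12 3:1 + 1% N2.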

[14] = IUF_NPC2a_radial_glia_migration_72hr: Leibniz Research Institute for Environmental Medicine (IUF) 72-hour Neural Progenitor Cell Migration Assay for Radial Glia Migration (NPC2a) (AID 2284299)
Procedure, shortened: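 Single 0.3 mm neurospheres were plated per well in N2 differentiation medium and exposed from the start of differentiation. After 72 hours, brightfield images were taken and radial glia migration from the sphere core edge was measured manually in four directions, averaged per well.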

[15] = IUF_NPC2b_neuronal_migration_120hr: Leibniz Research Institute for Environmental Medicine (IUF) 120-hour Neural Progenitor Cell Migration Assay for Neuron Migration (NPC2b) (AID 2284300)
Procedure, shortened: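 hNPC spheres, PDL/laminin, DMEM:F12 3:1 + 1% N2, 37C/5% CO2; 7 concentrations + solvent control (DMSO ≤0.1%), 5 d exposure, half-feed day 3. Fix 120 h, TUBB3 ICC, HCI: mean neuron migration distance ÷ glia distance.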

[16] = IUF_NPC3_neuronal_differentiation_120hr: Leibniz Research Institute for Environmental Medicine (IUF) 120-hour Neuronal Differentiation Assay (NPC3) (AID 2284301)
Procedure, shortened: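 Neuronal differentiation of primary human neural progenitors measured by high-content imaging: percent TUBB3+ of Hoechst+ nuclei within migrated area at 120 h, seven-point serial dilution plus solvent control, gain or loss relative to DMSO.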

[17] = IUF_NPC4_neurite_length_120hr: Leibniz Research Institute for Environmental Medicine (IUF) 120-hour Neuronal Morphology Assay for Neurite Length (NPC4) (AID 2284302)
Procedure, shortened: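 Neurons from differentiating human fetal neural progenitor spheres are scored for average neurite length after five days of compound exposure. Fitting uses DMSO as negative control.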

[18] = IUF_NPC5_oligodendrocyte_differentiation_120hr: Leibniz Research Institute for Environmental Medicine (IUF) 120-hour Oligodendrocyte Differentiation Assay (NPC5) (AID 2284304; active = hit-call score of the fitted dose curve at least 0.9, where 1 is the maximum;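 note: primary human fetal neural progenitor spheres plated to migrate and differentiate; share of O4-positive cells among Hoechst nuclei found by CNN image analysis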)
Procedure, shortened: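 hNPC spheres, fetal cortex GW 16-19; PDL/laminin, DMEM:F12 3:1 + 1% N2, 37C/5% CO2; 7 concentrations + solvent control, 5 d exposure, half-change day 3. Readout: %O4+ of Hoechst+ nuclei in migration area, CNN classification; DMSO baseline.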

[19] = IUF_NPC4_neurite_area_120hr: Leibniz Research Institute for Environmental Medicine (IUF) 120-hour Neuronal Morphology Assay for Neurite Area (NPC4) (AID 2284305; active = hit-call score of the fitted dose curve at least 0.9, where 1 is the maximum)
Procedure, shortened: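 Endpoint at 120 h: automated imaging of TUBB3/Hoechst-stained differentiating human neural progenitor spheres, neurite area per neuron from skeletonization. DMSO solvent control, not above 0.1%, set the baseline; medium was half-replaced on day 3.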

[20] = IUF_NPC2-5_cytotoxicity_72hr: Cytotoxicity Assessment at 72 hours in the Leibniz Research Institute for Environmental Medicine (IUF) Neural Progenitor Cell Migration and Differentiation Assay for Cytotoxicity (NPC2-5) (AID 2284306; active = hit-call score of the fitted dose curve at least 0.9, where 1 is the maximum;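 note: LDH release into supernatant measured by resorufin fluorescence marking membrane damage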)
Procedure, shortened: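 Primary human neural progenitor spheres migrate and differentiate on laminin. Compound is present from the start of differentiation, with DMSO kept at or below 0.1%. At 72 h, supernatant LDH is quantified fluorometrically, with values fitted in the positive direction.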

[21] = IUF_NPC2-5_cytotoxicity_120hr: Cytotoxicity Assessment at 120 hours in the Leibniz Research Institute for Environmental Medicine (IUF) Neural Progenitor Cell Migration and Differentiation Assay (NPC2-5) (AID 2284307; active = hit-call score of the fitted dose curve at least 0.9, where 1 is the maximum)
Procedure, shortened: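 hNPC spheres on PDL/laminin, N2 medium, 37C; 7 concs + solvent control, DMSO ≤0.1%; 5-day exposure, half medium changed day 3. LDH in supernatant at 120 h, resazurin→resorufin fluorescence, gain-of-signal.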

[22] = IUF_NPC2-5_cell_number_120hr: Cell Number Assessment at 120 hours in the Leibniz Research Institute for Environmental Medicine (IUF) Neural Progenitor Cell Migration and Differentiation Assay (NPC2-5) (AID 2284308);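 note: count of Hoechst-stained nuclei in migration zone around plated human neural progenitor spheres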
Procedure, shortened: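 Hoechst-stained nuclei within the migration area were counted by automated high content imaging after 120 h. Single hNPC spheres differentiated on poly-D-lysine/laminin in DMEM/F12 (3:1) with 1% N2, compound present throughout, DMSO ≤0.1%.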

[23] = IUF_NPC2-5_viability_120hr: Viability Assessment at 120 hours in the Leibniz Research Institute for Environmental Medicine (IUF) Neural Progenitor Cell Migration and Differentiation Assay (NPC2-5) (AID 2284312)
Procedure, shortened: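 Human fetal (GW 16-19) neural progenitor spheres of 0.3 mm were plated on poly-D-lysine/laminin in N2 differentiation medium and exposed from day 0 for 120 h, with half-medium refresh at day 3. Viability was read as alamar blue resazurin-to-resorufin fluorescence against DMSO.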

[24] = CCTE_Mundy_HCI_iCellGluta_NOG_NeuriteLength: CCTE's Neurite Outgrowth Assay in iCellGluta cells for Neurite Length, Mundy Lab (AID 2284318; active = hit-call score of the fitted dose curve at least 0.9, where 1 is the maximum)
Procedure, shortened: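 Automated high-content imaging of betaIII-tubulin (Alexa Fluor-488) and Hoechst-stained cells gave neurite length, normalized to the DMSO baseline.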

[25] = IUF_NPC1_cytotoxicity_72hr: Cytotoxicity Assessment at 72 hours in the Leibniz Research Institute for Environmental Medicine (IUF) Neural Progenitor Cell Proliferation Assay (NPC1) (AID 2284332; active = hit-call score of the fitted dose curve at least 0.9, where 1 is the maximum;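 note: rising LDH signal means more cytotoxicity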)
Procedure, shortened: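 Membrane-integrity loss is scored from LDH released into the medium, detected as resorufin fluorescence, with activity fitted upward relative to baseline. Test material stays on human fetal-derived progenitor spheres for 72 h.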

[26] = CCTE_Mundy_HCI_iCellGluta_NOG_NeuriteCount: CCTE's Neurite Outgrowth Assay in iCellGluta cells for Neurite Count, Mundy Lab (AID 2284342; active = hit-call score of the fitted dose curve at least 0.9, where 1 is the maximum;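 note: chemical exposure about 48 hours starting 2 hours after plating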)

Measured: outcome

CCCCCC=C(C)C(CC)CCO (stereo unspecified)
inactive: [1] | [2] | [3] | [4] | [5] | [6] | [7] | [8] | [9] | [10] | [11] | [12] | [13] | [14] | [15] | [16] | [17] | [18] | [19] | [20] | [21] | [22] | [23] | [24] | [25] | [26]
